Assay results from the supplement of paper PMC6555819.

Assays:
Assay in all cases: PBM binding z-score (relative to random genomic background probes); higher = stronger binding; sequences stand for … in GC…GCGATTGACAGCGTAGAATGAAGG
[1] = tested on: FXR:RXRa (NR concentration 270 nM, RXRa partner concentration 90 nM)
Procedure, shortened: (§1)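 Random background probes are the reference for binding z-scores. These scores derive from regression-normalized fluorescence on custom Agilent 4×180K protein-binding microarrays incubated 1 h with ligand-free nuclear receptor dimers. Binding was detected with antibodies against each partner (one per run).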

[2] = tested on: LXRa:RXRa (NR concentration 270 nM, RXRa partner concentration 90 nM)
Procedure, shortened: as §1

[3] = tested on: LXRa homodimer (NR concentration 270 nM)
Procedure, shortened: as §1

[4] = tested on: LXRb:RXRa (NR concentration 270 nM, RXRa partner concentration 90 nM)
Procedure, shortened: as §1

[5] = tested on: LXRb homodimer (NR concentration 270 nM)
Procedure, shortened: as §1

[6] = tested on: PPARa:RXRa (NR concentration 270 nM, RXRa partner concentration 90 nM)
Procedure, shortened: as §1

[7] = tested on: PPARg:RXRa (NR concentration 180 nM, RXRa partner concentration 90 nM)
Procedure, shortened: as §1

[8] = tested on: PPARg:RXRa 270nM:90nM, anti-RXR (NR concentration 270 nM, RXRa partner concentration 90 nM)
Procedure, shortened: as §1

[9] = tested on: PPARg:RXRa 30nM:10nM, anti-RXR (NR concentration 30 nM, RXRa partner concentration 10 nM)
Procedure, shortened: as §1

[10] = tested on: PPARg:RXRa 90nM:30nM, anti-RXR (NR concentration 90 nM, RXRa partner concentration 30 nM)
Procedure, shortened: as §1

Sequence | PBM binding z-score [1] | PBM binding z-score [2] | PBM binding z-score [3] | PBM binding z-score [4] | PBM binding z-score [5] | PBM binding z-score [6] | PBM binding z-score [7] | PBM binding z-score [8] | PBM binding z-score [9] | PBM binding z-score [10]
ACTAGTTGGTCAGCTGAGGTCTCACACAATTCGG | 0.132 | -0.314 | -0.301 | -0.188 | -0.19 | 0.142 | 0.384 | 0.246 | -0.202 | 0.00207
AGGCAAAGTTCACTAGGTAACGTAAGATTCAGCT | 5.31 | 5.15 | 2.57 | 3.12 | 0.881 | 4.61 | 6.33 | 6.04 | 2.78 | 5.21
CCTACTGGGCCAAGGTCATGGATCAGTCAAAGCA | 3.04 | 3.08 | 0.47 | 3.01 | -0.724 | 4.32 | 4.52 | 4.76 | 1.8 | 3.69
ATCTCTAGGTAACAAGTTCTGTGAAAGAGAGGAC | 0.351 | 0.0214 | 0.142 | 0.0812 | 0.681 | 0.641 | 1.01 | 1.5 | 0.751 | 1.08
CGGCCAAGGTCATAGGAGGTCAGTGAAGACAGAT | 7.73 | 7.58 | 4.26 | 6.03 | 0.344 | 5.82 | 5.92 | 5.6 | 2.38 | 4.77
CAGCCTAGGTCAGGGCCGGTATAGGAGGAACGTT | 1.62 | 0.777 | -0.703 | 0.466 | -1.51 | 1.97 | 0.482 | 0.692 | -0.326 | -0.0222
CGTCCAAGCTCATAGGAGGTCAGTGAAGACAGAT | 0.888 | 1.51 | 1.08 | 1.33 | -0.0875 | 1.92 | 0.491 | 0.292 | -0.158 | 0.173
CGAACGAGGGCGTGAGTTGATAGCAAATGCCGAT | -0.128 | -0.241 | -0.781 | -0.468 | -0.878 | 0.0145 | 0.401 | 0.0824 | -0.205 | -0.084
GCAGACAGGTGAAACGCAGGTAAATCAGGGTGGC | -0.326 | -0.128 | -0.519 | -0.258 | -0.862 | 0.983 | 0.513 | -0.213 | -0.632 | -0.346
CAAACTAGGTCAAAGAGGTCAAAGTCCGTGCGTA | 6.71 | 6.33 | 6.39 | 5.91 | 2.23 | 6.17 | 8.55 | 7.69 | 6.36 | 7.64
CAAACTAGGTCAAGAGGTCAAAATCCGCTTCCCG | 6.73 | 6.04 | 5.14 | 5.6 | 1.75 | 6.65 | 9.69 | 8.11 | 7.03 | 8.2
CGTCCAAGGTCAATGCTAGTTCAGTGAAAGCATT | 7.07 | 4.94 | 1.4 | 3.86 | 0.707 | 4.84 | 3.72 | 4.27 | 1.01 | 2.95
GCTAGTTGGTCAGTAAAACGTCACACACCGGTCG | -0.277 | -0.464 | -0.383 | -0.473 | -0.195 | -0.343 | 0.524 | -0.186 | -0.445 | -0.286
GCTATTAGTTGAAAGGGCAACTGAATGATTCTCG | 0.614 | 0.896 | 0.18 | 1.1 | 0.073 | 2.51 | 2.65 | 4.03 | 2.6 | 4.54
ACAGACAGGTGAGTGAAGGTAACTCAGCTGGACG | 0.377 | 0.0321 | -0.247 | -0.255 | -0.625 | 0.294 | 0.762 | 0.0476 | -0.138 | -0.304
GCTATTAGTTCAAAGGGCAACCGAATGATTCTCG | 2.78 | 2.89 | 0.929 | 2.17 | 0.2 | 3.79 | 4.51 | 5.96 | 5.32 | 6.42
TCTCGGAGGACACGAAGTTCAGAGCTTTCCAGAG | 0.621 | 0.0816 | -0.00666 | 0.0852 | -0.97 | 0.472 | -0.146 | 1.2 | 2.18 | 1.76
TGAATGAGGTTATAAGATTAGGGAACGTTGCAAA | 1.34 | 1.39 | 0.076 | 1.21 | -0.0904 | 2.29 | 1.15 | 1.55 | 1.09 | 1.51
CCTTACGGGTCACTCCACGTTATAGCATCGGAGT | 4.04 | 3.03 | 0.131 | 2.58 | 0.341 | 4.28 | 3.02 | 3.29 | 1.1 | 2.31
CCTAGCAGGCCAATCTGGGGCACTCAAGGCTTGA | -0.393 | -0.285 | -0.624 | -0.768 | -1.24 | 0.967 | 0.549 | 0.547 | -0.732 | -0.289
CCGACTGGGGCATAAGGTTACCTTAAGCCAGCCC | 0.144 | 2.16 | -0.305 | 0.631 | -1.36 | 1.9 | 2.04 | 3.18 | 0.872 | 2.64
CGAACGAGGGCATGACTTGATAGCAAATGCCGAT | 0.404 | 0.369 | -0.781 | 0.0827 | -0.668 | 1.26 | 1.28 | 0.865 | -0.352 | 0.26
CAAACTAGGTCAAGGGTCAAAGTCGAGCCAACCA | 7.52 | 5.72 | 2.34 | 5.71 | 1.02 | 7.64 | 13.1 | 10.9 | 11.4 | 11.8
